Assay results: the supplement of paper PMC6607015
Structures can show the parent of a compound that is named as a salt.

Key:
Details in all cases: compound concentration in added solution (µM; 5 µl added to 20 µl cells): 10; 18 h
A431 [1] = assay: LBPA endosome anti-LBPA integrated intensity (sum per cell), Z-score; higher = more LBPA staining
Summary of the method: (§1)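 Reported values are Z-scores from AcuityXpress normalisation of per-cell integrated LBPA or filipin staining. HeLa MZ or A431 cells (3,500/well in 20 µl) were seeded onto 5 µl of 10 µM compound solution in duplicate 384-well plates, incubated 18 h, fixed in 4% PFA, stained and imaged at 20×. MetaXpress segmentation measured the intensity over the whole cell or within LBPA endosomes.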

HeLa MZ [2] = assay: as above
Summary of the method: as §1

A431 [3] = assay: whole-cell filipin (free cholesterol) integrated intensity, Z-score; higher = more cholesterol staining
Summary of the method: as §1

HeLa MZ [4] = assay: as above
Summary of the method: as §1

A431 [5] = assay: filipin (cholesterol) integrated intensity within LBPA endosomes, Z-score; higher = more cholesterol in LBPA endosomes
Summary of the method: as §1

HeLa MZ [6] = assay: as above
Summary of the method: as §1

Row | SMILES | LBPA endosome anti-LBPA integrated intensity (z-score) (A431 [1]) | LBPA endosome anti-LBPA integrated intensity (z-score) (HeLa MZ [2]) | whole-cell filipin (z-score) (A431 [3]) | whole-cell filipin (z-score) (HeLa MZ [4]) | filipin (z-score) (A431 [5]) | filipin (z-score) (HeLa MZ [6])
1 | CCCCc1nc(Cl)c(CO)n1Cc1ccc(-c2ccccc2-c2nnn[nH]2)cc1 [Losartan] | -0.107 | -0.132 | 0.421 | -0.132 | -0.313 | -0.537
2 | O=C(O)CCCC[C@@H]1SC[C@@H]2NC(=O)N[C@@H]21 [Biotin] | -0.478 | -0.782 | -0.69 | -0.491 | -0.471 | -0.52
3 | COc1ccc2c(c1)N(C[C@H](C)CN(C)C)c1ccccc1S2 [Methotrimeprazine maleat salt] | 2.94 | 1.48 | 1.03 | -0.207 | 1.82 | 1.55
4 | CC(=O)CCCCn1c(=O)c2c(ncn2C)n(C)c1=O [Pentoxifylline] | -0.527 | -0.115 | -0.786 | -0.278 | -0.513 | -0.514
5 | CC1(C)NC(=O)N(c2ccc([N+](=O)[O-])c(C(F)(F)F)c2)C1=O [Nilutamide] | -0.466 | -0.349 | -0.373 | -0.711 | -0.474 | -0.472
6 | CC(=O)N(O)CCCCCNC(=O)CCC(=O)N(O)CCCCCNC(=O)CCC(=O)N(O)CCCCCN [Deferoxamine mesylate] | -0.408 | -0.755 | 0.541 | -0.469 | -0.422 | -0.499
7 | CCOC(=O)C1=C(COCCN)NC(C)=C(C(=O)OC)C1c1ccccc1Cl (configuration not stated) [Amlodipine] | 1.97 | 0.223 | 0.774 | 0.736 | 2.32 | 1.8
8 | CC(C(=O)O)c1ccc(C(=O)c2ccccc2)s1 (configuration not stated) [Tiaprofenic acid] | -0.52 | -0.291 | -0.49 | 0.105 | -0.443 | -0.426
9 | OCc1cc(C(O)CNCCCCCCOCCCCc2ccccc2)ccc1O (configuration not stated) [Salmeterol] | 2.65 | 2.85 | 3.59 | 2.48 | 1.61 | 2.18
10 | COc1cc2ncnc(Nc3ccc(F)c(Cl)c3)c2cc1OCCCN1CCOCC1 [Gefitinib] | 3.94 | 2.43 | 0.816 | 0.788 | 2.49 | 2.83
11 | CCOC(=O)[C@H](CCc1ccccc1)N[C@@H](C)C(=O)N1[C@H](C(=O)O)C[C@@H]2CCC[C@@H]21 [Ramipril] | -0.401 | -1.57 | -0.0336 | -0.633 | -0.446 | -0.529
12 | Cn1c(=O)c2c(ncn2C)n(C)c1=O [Caffeine] | -0.331 | -0.197 | -0.0359 | 0.547 | -0.318 | -0.108
13 | C[N+](C)(C)CCOC(N)=O [Carbachol] | -0.538 | -0.848 | -0.548 | -0.381 | -0.44 | -0.42
14 | CCC[C@H](N[C@@H](C)C(=O)N1[C@H](C(=O)O)C[C@@H]2CCCC[C@@H]21)C(=O)OCC [Perindopril] | -0.273 | -0.885 | 0.0463 | -0.4 | -0.305 | -0.603
15 | CCCNC(C)(C)COC(=O)c1ccccc1 [Meprylcaine hydrochloride] | -0.522 | -0.427 | -0.299 | -0.094 | -0.429 | -0.419
16 | O=c1oc2ccccc2c(O)c1Cc1c(O)c2ccccc2oc1=O [Dicumarol] | -0.455 | -0.834 | -0.37 | -0.48 | -0.64 | -0.672
17 | N[C@H]1CONC1=O [(S)-(-)-Cycloserine] | -0.455 | -0.138 | -0.147 | -0.221 | -0.457 | -0.283
18 | CC12CC3CC(C)(C1)CC(N)(C3)C2 [Memantine Hydrochloride] | -0.449 | 0.231 | 0.233 | 0.438 | -0.349 | -0.0275
19 | c1ccc2c(c1)CCCC2C1=NCCN1 (configuration not stated) [Tetrahydrozoline hydrochloride] | -0.429 | 1.07 | -0.35 | 0.315 | -0.366 | 0.0856
20 | Cc1cnc(C(=O)NCCc2ccc(S(=O)(=O)NC(=O)NC3CCCCC3)cc2)cn1 [Glipizide] | -0.539 | 0.251 | -1.07 | -1.32 | -0.587 | -0.757
21 | N[C@@H](C(=O)N[C@@H]1C(=O)N2C(C(=O)O)=C(Cl)CC[C@H]12)c1ccccc1 [Loracarbef] | -0.535 | -0.139 | -0.847 | -0.304 | -0.553 | -0.73
22 | CC(C(=O)O)c1cccc(C(=O)c2ccccc2)c1 (configuration not stated) [Ketoprofen] | -0.482 | -0.219 | -0.803 | -0.835 | -0.552 | -0.545
